According to the supplement of paper PMC11732987, “Enantioselective OTUD7B fragment discovery through chemoproteomics screening and high-throughput optimisation” (Communications Chemistry, 2025):

Experiments:
Test in all cases: log2 ratio of Biotin-Ahx-Ub-VS probe labelling (fragment/DMSO); higher = less target engagement (more negative = stronger competition), active = hit call of the paper (q ≤ 0.05, log2 ratio ≤ -1)
Settings in all cases: compound concentration: 200 uM; treatment time: 3 h
USP42 = target: T1, USP42 (UniProt Q9H9J4)
T1 sequence (whole entry): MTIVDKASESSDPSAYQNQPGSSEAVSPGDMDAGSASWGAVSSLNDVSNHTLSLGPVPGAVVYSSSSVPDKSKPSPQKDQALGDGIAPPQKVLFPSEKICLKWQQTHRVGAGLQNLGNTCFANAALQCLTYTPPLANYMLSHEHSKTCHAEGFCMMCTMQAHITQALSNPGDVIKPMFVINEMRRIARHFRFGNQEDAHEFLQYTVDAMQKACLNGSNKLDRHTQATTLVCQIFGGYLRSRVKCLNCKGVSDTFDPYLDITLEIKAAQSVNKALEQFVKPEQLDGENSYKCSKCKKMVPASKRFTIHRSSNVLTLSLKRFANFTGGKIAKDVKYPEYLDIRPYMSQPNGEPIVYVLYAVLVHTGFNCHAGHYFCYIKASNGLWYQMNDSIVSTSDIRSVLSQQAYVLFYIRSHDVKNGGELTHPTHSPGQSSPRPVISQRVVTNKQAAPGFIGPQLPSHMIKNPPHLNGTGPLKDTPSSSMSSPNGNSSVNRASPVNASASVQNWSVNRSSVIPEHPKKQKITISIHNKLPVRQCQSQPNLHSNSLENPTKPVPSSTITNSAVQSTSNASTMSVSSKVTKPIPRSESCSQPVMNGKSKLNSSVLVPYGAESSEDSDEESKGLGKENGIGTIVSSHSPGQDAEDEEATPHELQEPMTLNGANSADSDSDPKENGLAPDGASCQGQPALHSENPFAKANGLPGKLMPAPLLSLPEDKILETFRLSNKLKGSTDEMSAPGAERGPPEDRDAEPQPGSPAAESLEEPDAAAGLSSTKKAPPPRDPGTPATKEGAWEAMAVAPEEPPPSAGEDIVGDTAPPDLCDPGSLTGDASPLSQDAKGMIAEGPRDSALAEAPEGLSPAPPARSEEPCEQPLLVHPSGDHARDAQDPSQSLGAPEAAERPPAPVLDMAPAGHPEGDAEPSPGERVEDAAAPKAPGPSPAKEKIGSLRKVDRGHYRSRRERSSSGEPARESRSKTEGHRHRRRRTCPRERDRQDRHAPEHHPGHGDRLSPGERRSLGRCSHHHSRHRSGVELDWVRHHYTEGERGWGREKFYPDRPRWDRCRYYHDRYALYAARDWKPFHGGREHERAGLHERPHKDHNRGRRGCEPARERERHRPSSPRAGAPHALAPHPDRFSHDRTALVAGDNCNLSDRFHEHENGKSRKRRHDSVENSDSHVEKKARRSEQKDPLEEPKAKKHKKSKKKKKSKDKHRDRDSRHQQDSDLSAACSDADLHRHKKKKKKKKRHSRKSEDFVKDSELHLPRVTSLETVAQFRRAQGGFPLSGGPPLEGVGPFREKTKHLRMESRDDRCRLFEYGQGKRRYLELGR
How it was run: (§1)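 HEK293T lysate, 495 µg per sample in Tris/CHAPS/IGEPAL buffer with protease inhibitors, was treated in triplicate with fragment at 200 µM or vehicle for 3 h and then with Biotin-Ahx-Ub-VS at 0.5 µM final for 1 h. Labelled DUBs were NeutrAvidin-enriched, digested with LysC and trypsin, and run by diaPASEF LC-MS/MS. Spectronaut label-free quantities were global-median-normalised, and values are average log2 fragment/vehicle ratios by unpaired t-test on proteins with ≥2 unique peptides.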

USP46 = USP46 (UniProt P62068)
USP46, sequence (P62068 whole entry): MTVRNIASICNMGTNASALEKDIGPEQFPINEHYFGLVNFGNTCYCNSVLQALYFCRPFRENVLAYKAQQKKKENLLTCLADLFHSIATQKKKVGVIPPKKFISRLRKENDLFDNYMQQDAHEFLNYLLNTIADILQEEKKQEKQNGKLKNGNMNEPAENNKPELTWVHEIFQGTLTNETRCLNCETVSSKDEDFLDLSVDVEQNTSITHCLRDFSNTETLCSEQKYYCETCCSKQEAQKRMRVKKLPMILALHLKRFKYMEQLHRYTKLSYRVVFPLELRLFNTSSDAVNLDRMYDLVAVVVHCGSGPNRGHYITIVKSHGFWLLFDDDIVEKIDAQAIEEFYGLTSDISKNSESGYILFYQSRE
How it was run: as §1

USP47 = target: T2, USP47 (UniProt Q96K76)
T2 sequence (whole entry): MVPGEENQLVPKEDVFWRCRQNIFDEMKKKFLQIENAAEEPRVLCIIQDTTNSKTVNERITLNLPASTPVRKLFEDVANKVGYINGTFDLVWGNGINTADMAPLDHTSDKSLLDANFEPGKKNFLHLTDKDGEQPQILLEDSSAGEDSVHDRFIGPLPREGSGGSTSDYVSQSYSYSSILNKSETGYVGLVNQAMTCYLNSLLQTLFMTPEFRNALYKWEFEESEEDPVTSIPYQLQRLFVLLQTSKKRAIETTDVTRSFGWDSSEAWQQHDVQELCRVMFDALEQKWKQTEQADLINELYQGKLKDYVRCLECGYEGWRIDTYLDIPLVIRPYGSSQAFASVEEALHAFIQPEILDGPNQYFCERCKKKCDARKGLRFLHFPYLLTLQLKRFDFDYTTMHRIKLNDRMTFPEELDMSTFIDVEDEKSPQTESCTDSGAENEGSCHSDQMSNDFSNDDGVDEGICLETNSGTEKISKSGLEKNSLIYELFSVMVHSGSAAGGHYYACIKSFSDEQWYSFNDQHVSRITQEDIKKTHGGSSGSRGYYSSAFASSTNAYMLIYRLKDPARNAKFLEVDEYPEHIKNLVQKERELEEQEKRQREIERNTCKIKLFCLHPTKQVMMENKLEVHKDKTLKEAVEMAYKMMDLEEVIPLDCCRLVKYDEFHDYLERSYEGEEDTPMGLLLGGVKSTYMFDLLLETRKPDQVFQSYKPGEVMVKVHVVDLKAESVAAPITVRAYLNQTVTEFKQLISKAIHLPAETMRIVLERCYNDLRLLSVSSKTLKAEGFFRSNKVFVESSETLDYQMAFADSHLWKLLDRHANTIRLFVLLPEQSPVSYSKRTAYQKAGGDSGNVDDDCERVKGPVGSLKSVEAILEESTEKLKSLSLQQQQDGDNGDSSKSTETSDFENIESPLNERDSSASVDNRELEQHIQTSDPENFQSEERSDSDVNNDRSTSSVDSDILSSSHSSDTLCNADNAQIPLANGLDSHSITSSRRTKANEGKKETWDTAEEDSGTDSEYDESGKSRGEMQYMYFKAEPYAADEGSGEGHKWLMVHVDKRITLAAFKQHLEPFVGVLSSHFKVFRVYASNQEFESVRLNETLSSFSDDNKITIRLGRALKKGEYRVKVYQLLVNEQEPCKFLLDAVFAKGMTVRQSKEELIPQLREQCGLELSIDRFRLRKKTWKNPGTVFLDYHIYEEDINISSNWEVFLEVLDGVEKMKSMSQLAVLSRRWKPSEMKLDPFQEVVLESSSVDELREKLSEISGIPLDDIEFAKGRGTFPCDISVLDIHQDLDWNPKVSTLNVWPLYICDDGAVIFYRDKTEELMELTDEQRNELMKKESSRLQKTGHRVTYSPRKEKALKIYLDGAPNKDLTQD
How it was run: as §1

USP48 = target: T3, USP48 (UniProt Q86UV5)
T3 sequence (whole entry): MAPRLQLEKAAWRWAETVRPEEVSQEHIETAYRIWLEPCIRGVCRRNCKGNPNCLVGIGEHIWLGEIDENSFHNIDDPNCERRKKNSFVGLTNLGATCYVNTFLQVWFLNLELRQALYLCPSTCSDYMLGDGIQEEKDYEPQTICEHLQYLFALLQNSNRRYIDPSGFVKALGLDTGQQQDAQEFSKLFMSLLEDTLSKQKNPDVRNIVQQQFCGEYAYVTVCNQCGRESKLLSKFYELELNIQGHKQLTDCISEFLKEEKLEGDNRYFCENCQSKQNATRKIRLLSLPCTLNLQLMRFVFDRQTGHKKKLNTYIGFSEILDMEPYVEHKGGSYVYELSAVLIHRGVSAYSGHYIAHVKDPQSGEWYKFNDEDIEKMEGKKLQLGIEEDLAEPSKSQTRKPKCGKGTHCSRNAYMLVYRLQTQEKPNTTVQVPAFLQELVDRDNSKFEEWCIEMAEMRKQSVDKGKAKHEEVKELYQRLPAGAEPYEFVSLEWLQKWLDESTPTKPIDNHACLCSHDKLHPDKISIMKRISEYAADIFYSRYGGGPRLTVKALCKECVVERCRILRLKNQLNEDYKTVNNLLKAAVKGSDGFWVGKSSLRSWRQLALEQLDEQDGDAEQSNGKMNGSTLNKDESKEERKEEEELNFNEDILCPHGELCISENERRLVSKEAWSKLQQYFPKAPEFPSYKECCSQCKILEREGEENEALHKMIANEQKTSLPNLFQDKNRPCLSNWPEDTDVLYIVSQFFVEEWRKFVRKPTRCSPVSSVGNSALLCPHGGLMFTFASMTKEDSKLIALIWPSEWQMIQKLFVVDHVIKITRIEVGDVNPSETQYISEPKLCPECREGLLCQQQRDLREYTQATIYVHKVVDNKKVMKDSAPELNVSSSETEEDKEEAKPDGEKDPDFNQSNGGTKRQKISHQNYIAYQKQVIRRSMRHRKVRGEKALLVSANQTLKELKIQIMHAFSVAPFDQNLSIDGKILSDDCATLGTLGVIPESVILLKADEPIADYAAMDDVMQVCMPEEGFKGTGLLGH
How it was run: as §1

USP5 = target: T4, USP5 (UniProt P45974)
T4 sequence (whole entry): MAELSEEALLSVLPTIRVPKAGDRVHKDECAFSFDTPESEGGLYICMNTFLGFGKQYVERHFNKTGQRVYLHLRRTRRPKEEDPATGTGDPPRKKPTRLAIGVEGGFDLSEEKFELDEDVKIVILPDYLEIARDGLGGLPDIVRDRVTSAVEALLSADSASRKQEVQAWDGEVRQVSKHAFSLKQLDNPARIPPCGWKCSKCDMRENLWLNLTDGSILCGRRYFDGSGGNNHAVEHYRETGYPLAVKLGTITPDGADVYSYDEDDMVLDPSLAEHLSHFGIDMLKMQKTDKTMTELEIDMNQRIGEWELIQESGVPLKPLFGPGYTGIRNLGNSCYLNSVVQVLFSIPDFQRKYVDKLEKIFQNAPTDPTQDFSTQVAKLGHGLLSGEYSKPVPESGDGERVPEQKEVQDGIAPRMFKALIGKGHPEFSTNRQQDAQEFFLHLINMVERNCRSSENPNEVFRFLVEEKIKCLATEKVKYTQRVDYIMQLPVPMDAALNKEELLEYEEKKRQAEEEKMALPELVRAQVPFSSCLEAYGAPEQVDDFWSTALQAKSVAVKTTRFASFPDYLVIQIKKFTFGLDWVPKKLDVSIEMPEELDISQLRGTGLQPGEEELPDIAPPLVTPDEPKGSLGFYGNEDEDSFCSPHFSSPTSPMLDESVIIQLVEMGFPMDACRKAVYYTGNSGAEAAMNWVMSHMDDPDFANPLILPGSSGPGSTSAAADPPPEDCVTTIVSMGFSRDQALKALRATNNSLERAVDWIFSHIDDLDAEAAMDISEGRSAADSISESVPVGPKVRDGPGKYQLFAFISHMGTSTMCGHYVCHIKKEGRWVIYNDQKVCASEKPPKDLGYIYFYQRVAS
How it was run: as §1

USP54 = USP54 (UniProt Q70EL1)
How it was run: as §1

USP7 = USP7 (UniProt Q93009)
USP7, sequence (Q93009 whole entry, looked up): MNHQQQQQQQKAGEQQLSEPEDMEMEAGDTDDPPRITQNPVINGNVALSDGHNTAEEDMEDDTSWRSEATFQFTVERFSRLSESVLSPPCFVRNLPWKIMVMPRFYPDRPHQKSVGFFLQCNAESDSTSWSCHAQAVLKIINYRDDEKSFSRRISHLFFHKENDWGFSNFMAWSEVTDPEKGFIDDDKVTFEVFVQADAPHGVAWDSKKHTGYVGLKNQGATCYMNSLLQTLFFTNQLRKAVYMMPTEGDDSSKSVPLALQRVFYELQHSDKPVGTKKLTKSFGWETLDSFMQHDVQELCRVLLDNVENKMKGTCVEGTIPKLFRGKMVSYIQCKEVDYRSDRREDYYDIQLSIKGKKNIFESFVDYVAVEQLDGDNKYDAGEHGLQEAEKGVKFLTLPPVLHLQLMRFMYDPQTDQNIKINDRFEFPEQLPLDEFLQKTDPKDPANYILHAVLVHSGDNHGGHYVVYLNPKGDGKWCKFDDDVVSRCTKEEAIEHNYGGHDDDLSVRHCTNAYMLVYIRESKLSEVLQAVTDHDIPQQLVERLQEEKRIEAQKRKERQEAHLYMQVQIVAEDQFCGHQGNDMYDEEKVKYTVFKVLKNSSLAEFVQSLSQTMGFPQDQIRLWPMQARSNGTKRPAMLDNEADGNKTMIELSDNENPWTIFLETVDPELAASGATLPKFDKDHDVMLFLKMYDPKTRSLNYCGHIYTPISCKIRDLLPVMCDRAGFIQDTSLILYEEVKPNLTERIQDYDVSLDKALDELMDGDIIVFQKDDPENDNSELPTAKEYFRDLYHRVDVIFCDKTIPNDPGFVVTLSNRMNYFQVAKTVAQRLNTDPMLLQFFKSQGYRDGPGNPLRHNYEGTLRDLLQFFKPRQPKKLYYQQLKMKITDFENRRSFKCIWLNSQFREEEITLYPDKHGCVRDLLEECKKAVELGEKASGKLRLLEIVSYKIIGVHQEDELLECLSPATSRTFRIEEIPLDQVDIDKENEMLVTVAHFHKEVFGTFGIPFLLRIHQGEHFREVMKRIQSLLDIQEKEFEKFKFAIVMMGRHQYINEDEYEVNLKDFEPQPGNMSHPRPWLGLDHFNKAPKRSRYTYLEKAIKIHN
How it was run: as §1

USP8 = target: T5, USP8 (UniProt P40818)
T5 sequence (whole entry): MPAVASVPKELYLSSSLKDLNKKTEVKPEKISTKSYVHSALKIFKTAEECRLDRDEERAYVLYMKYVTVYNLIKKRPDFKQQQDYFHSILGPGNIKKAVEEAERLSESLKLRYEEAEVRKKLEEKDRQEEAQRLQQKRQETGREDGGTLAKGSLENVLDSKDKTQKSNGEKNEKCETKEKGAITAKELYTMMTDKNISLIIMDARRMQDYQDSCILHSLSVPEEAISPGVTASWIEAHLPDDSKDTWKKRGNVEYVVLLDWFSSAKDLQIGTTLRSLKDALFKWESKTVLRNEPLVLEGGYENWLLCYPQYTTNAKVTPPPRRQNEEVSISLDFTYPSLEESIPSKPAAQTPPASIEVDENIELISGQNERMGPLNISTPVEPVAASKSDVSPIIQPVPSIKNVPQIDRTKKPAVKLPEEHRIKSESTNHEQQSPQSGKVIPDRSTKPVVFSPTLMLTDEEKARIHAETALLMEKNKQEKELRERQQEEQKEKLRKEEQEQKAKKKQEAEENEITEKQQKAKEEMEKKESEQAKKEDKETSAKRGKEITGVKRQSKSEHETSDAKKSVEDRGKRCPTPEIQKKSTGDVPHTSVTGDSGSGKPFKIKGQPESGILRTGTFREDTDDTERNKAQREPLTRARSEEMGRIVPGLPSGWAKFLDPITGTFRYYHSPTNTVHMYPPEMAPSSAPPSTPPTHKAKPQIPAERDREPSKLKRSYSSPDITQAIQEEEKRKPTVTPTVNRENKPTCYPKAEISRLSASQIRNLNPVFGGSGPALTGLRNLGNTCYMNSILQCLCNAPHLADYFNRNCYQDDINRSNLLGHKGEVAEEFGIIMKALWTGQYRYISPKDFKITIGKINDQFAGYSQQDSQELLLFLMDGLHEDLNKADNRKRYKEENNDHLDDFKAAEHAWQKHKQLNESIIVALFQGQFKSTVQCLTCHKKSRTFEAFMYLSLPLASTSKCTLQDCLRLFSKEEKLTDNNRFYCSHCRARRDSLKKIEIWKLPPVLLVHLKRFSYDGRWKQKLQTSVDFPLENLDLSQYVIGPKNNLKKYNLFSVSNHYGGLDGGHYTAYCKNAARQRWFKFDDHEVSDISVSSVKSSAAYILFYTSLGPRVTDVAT
How it was run: as §1

USP9X = USP9X (UniProt Q93008)
USP9X, sequence (Q93008 whole entry): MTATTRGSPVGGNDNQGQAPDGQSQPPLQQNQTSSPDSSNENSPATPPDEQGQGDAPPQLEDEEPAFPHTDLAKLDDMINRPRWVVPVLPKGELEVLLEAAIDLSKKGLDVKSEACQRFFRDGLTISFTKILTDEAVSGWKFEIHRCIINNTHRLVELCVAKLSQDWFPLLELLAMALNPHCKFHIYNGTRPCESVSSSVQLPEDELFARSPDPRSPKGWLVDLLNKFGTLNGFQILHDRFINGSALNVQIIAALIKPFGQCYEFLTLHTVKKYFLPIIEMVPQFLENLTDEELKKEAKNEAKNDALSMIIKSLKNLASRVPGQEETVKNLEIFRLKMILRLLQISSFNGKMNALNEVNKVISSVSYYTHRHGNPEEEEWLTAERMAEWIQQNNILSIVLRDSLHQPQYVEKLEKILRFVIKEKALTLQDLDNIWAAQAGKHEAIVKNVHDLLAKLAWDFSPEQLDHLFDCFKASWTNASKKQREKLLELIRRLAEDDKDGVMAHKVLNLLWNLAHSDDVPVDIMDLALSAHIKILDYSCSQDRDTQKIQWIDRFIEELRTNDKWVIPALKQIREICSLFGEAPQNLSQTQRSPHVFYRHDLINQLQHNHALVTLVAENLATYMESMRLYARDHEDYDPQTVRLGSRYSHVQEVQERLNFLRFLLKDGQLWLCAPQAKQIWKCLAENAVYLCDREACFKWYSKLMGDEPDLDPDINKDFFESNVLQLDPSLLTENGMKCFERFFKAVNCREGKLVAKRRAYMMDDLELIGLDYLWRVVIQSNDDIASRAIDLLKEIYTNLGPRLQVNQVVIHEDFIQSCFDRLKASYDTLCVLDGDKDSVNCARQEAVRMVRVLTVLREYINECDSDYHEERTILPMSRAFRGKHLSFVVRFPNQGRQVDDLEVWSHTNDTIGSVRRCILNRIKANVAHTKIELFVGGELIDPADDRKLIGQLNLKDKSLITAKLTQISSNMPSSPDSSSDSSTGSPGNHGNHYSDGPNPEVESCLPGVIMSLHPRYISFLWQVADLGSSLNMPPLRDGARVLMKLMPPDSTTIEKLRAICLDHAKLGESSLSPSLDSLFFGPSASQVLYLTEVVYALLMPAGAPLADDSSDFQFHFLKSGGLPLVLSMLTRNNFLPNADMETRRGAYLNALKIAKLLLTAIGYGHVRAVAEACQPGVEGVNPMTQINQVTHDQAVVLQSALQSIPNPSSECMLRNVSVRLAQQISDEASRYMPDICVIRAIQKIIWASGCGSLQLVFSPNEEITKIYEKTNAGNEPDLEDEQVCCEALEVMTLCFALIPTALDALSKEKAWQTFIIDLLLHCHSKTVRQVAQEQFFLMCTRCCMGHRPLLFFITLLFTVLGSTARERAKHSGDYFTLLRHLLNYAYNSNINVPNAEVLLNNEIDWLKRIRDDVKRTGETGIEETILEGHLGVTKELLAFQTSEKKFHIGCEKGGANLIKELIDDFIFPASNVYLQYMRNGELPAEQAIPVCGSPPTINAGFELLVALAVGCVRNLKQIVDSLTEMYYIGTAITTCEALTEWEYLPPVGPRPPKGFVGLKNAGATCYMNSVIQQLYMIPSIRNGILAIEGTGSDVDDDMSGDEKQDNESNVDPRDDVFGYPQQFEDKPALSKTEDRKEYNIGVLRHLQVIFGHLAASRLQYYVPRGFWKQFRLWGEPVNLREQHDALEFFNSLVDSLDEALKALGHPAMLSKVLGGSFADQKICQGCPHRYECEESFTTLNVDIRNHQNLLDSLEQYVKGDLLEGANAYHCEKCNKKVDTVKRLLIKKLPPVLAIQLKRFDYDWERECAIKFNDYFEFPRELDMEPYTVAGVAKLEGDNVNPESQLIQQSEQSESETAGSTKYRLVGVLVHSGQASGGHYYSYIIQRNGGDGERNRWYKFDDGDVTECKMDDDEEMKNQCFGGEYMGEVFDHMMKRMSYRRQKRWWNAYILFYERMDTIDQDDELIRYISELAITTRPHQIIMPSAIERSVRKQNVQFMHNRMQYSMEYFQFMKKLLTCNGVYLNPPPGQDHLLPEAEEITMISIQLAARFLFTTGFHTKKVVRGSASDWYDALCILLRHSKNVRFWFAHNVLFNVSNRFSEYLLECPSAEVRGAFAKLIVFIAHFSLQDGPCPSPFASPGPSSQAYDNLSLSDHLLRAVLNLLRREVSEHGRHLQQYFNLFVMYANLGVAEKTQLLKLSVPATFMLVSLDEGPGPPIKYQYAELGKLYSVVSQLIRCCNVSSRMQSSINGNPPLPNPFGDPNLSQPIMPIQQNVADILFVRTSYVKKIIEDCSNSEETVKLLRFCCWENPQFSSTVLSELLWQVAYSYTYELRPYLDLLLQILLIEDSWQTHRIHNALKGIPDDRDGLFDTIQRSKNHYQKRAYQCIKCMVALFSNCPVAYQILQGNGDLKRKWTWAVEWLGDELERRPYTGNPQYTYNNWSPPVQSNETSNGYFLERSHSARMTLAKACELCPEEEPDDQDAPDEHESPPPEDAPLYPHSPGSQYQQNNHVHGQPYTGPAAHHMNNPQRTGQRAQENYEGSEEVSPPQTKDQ
How it was run: as §1

UniProt O00487 = target: UniProt O00487
UniProt O00487, sequence (O00487 whole entry): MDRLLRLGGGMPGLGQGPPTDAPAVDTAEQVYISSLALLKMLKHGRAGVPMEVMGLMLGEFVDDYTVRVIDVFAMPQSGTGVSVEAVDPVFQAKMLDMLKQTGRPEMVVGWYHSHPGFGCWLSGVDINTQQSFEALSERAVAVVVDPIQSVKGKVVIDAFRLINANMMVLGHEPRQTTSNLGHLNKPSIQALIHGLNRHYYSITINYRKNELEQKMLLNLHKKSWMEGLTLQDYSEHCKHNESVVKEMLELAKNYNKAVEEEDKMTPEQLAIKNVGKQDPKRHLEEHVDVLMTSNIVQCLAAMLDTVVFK
How it was run: as §1

Measured: log2 ratio of Biotin-Ahx-Ub-VS probe labelling

O=C(CCl)N1CCC2(CCC(O)CC2)CC1
inactive: USP42 0.175 | USP46 0.0165 | USP47 -0.0514 | USP48 -0.0801 | USP5 0.218 | USP54 0.833 | USP7 -0.00495 | USP8 -0.382 | USP9X -0.156 | UniProt O00487 0.0439
